Screening data as filed in PubChem.
Env fusion inh: blocks HIV Env-driven cell-cell fusion | 1.1% of 360,000 active | inhibition, % at 12.3 µM | HeLa-JRFL Env/CEM21 cell fusion, luciferase;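 active = mean replicate inhibition score of at least 50 and every replicate individually at or above 50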
NSD2 inh: NSD2 (human) methyltransferase inhibition | O96028 | NSD2 peptide methylation, AlphaScreen, 120 min | inhibition, % at 12.5 µM | 0.54% of 310,000 active; in the data active = inhibition above about 50%
F508del corr: correctors of CFTR F508del function in bronchial epithelial cells; AID 720511; activity (quench increase), % at 7.58 µM; 0.36% of 350,000 active; CFBE cells, YFP halide quenching; stimulated with forskolin plus potentiator P3; % fluorescence drop versus neutral controls;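 active = mean added fluorescence quench of at least 8% versus neutral control, with both replicates also reaching 8%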;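 also: cells transiently co-express mutant CFTR-F508del with the halide-sensitive YFP; corrector assay measuring rescue of mutant channel to the surface after 24 h compound exposure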
PglD DTNB: PglD (C. jejuni) enzyme inhibition; purified PglD enzyme, DTNB colorimetric CoA detection; 0.098% of 360,000 active; AID 602405; inhibition, % at 12.5 µM; in the data active = inhibition above about 16%, passing the limit was not always enough
Casp6 inh: inhibitors of human caspase-6. purified caspase-6, Z-VEID-R110 cleavage fluorescence. 0.53% of 350,000 active. inhibition, % at 12.5 µM. P55212;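 active = mean inhibition across replicates at least about 35%, with every replicate also reaching that limit, limit read from the data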
ALR inh: inhibitors of human sulfhydryl oxidase ALR | inhibition, % (no concentration beside the values) | AID 485317 | purified ALR, DTT oxidation, H2O2 HRP-luminol luminescence | P55789 | 3.8% of 290,000 active;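 active = mean replicate inhibition above about 79%, with every replicate also reaching it, limit read from the data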
Hits are given with their value; 0 = inactive; - = not tested or not shown; [ ] = remark or other dose. Most compounds without a hit are left out; they make up all but 4.1% or so of the library.

SMILES	Env fusion inh	NSD2 inh	F508del corr	PglD DTNB	Casp6 inh	ALR inh
Cc1ccc(S(=O)(=O)Nc2ccc3c(c2)C(=O)N([C@H](C)CO)C[C@H](C)[C@H](CN(C)S(=O)(=O)c2ccc(C)cc2)O3)cc1	0	-	0	0	0	-
COc1cccc(N2CCN(CC(=O)NCc3ccccc3)CC2)c1	0	0	0	0	0	98
COc1ccc(-n2c(SCC(=O)Nc3ccccc3OC)nc(O)cc2=O)cc1	0	0	0	0	0	0
NCCCCCc1nnc(SCC(=O)Nc2cccc(Cl)c2)o1	0	0	-	0	-	92
C[C@@H]1CCCCO[C@@H](CN(C)Cc2ccc(C(F)(F)F)cc2)[C@@H](C)CN([C@H](C)CO)C(=O)c2cc(NC(=O)Nc3ccc(C(F)(F)F)cc3)ccc2O1	0	-	0	0	-	-
Cc1cccc(CSC2=NCCN2C(=O)c2ccco2)c1	0	-	0	0	0	96
CC(C)NC(=O)N(C)C[C@@H]1Oc2ccc(NS(=O)(=O)c3cn(C)cn3)cc2C(=O)N([C@@H](C)CO)C[C@H]1C	0	-	0	0	0	-
Cc1cc(O)ccc1NS(=O)(=O)c1ccc2c3c(cccc13)C(=O)N2	0	0	0	0	0	98.9
C[C@@H]1CCCCO[C@H](CN(C)C(=O)C2CCCCC2)[C@H](C)CN([C@@H](C)CO)C(=O)c2cc(NC(=O)CCC(F)(F)F)ccc2O1	0	-	0	0	0	-
CCCNC(=O)N1CC2(CN(Cc3ccc(OC)cc3)C2)c2c(n(C)c3cc(OC)ccc23)[C@H]1CO	-	-	0	-	-	-
COc1ccc(OCC(=O)N2CCCC(Nc3ccc(C)c(C)c3)C2)cc1 (stereo not given)	0	0	0	0	0	-
COc1cc(-c2nc3cnccn3c2Nc2ccc3c(c2)OCCO3)ccc1O	0	0	-	0	-	99
CC(C)NC(=O)N1CC(=O)N2[C@H](CO)[C@@H](c3ccc(C#CCN(C)C)cc3)[C@@H]2C1	-	-	0	-	0	-
Cc1cccc(N/N=C/c2ccncc2)c1	0	0	-	0	0	98.7
CCOC(CNc1ncnc2sc(-c3ccccc3)cc12)OCC	0	0	0	0	-	97
C=CCOc1c(Br)cc(/C=N/Nc2ccc(C(=O)O)cc2)cc1OCC	0	0	-	-	0	97
CCN(CC)c1ccc(C2C3CCCCC3(O)CCN2C(=O)c2cccs2)cc1 (stereo not given)	-	0	-	-	-	-
CCc1c(C)nc(N2CCN(c3cccc(OC)c3)CC2)[nH]c1=O	0	0	0	0	0	98
COc1ccc(CNC(=O)C[C@H]2C=C[C@H](NC(=O)c3ccc4c(c3)OCO4)[C@H](CO)O2)cc1	-	-	0	-	0	-
O=C(Cc1ccccc1)N/N=C/c1cccs1	-	0	-	-	-	0
C=CCn1c(-c2ccc(N)cc2)nc2ccccc21	0	-	0	0	0	95
C[C@H](CO)N1C[C@H](C)[C@@H](CN(C)C(=O)c2ccccc2)OCCCC[C@H](C)Oc2ccc(NS(=O)(=O)c3ccccc3)cc2C1=O	0	-	0	0	0	-
Cc1ccccc1S(=O)(=O)N1C[C@H](O)COC[C@@H]2O[C@H](CC(=O)NCc3ccccc3Cl)CC[C@H]21	0	-	0	0	-	-
O=C(c1ccc(C(F)(F)F)cc1)N1CCC(=O)N(C(COCc2ccccc2)Cc2ccccc2)CC1 (stereo not given)	63	-	0	0	0	-
O=C(c1ccc2ncsc2c1)N1CCN(c2nc3ccccc3s2)CC1	76	0	0	0	0	0
SMILES	Env fusion inh	NSD2 inh	F508del corr	PglD DTNB	Casp6 inh	ALR inh
CNC[C@H]1Oc2ccc(NS(=O)(=O)c3ccc(C)cc3)cc2C(=O)N([C@H](C)CO)C[C@@H]1C	-	-	0	0	0	-
CCCN(C)C[C@H]1Oc2cc(-c3cccnc3)ccc2S(=O)(=O)N([C@H](C)CO)C[C@H]1C	0	-	0	0	0	-
Cc1ccc(S(=O)(=O)Nc2ccc3c(c2)CC(=O)N([C@@H](C)CO)C[C@H](C)[C@H](CN(C)CC2CC2)O3)cc1	-	-	0	0	0	-
O=C(NCC[C@H]1CC[C@H](NS(=O)(=O)c2cccc(F)c2)[C@@H](CO)O1)C1CCOCC1	0	-	0	0	0	-
COc1cc(/C=N/NC(=O)c2nnn(-c3nonc3N)c2C(C)C)ccc1O	0	0	0	0	0	99
COc1cc(CNc2ccc(N3CCCCC3)cc2)ccc1OCC(=O)NC(C)(C)C	0	0	0	0	0	99
COc1ccc(NC(=O)Nc2ccc3c(c2)C(=O)N([C@@H](C)CO)C[C@@H](C)[C@@H](CN(C)C(=O)Cc2ccccc2)OCCCC[C@@H](C)O3)cc1	0	-	0	0	0	-
CCCCN(C(=O)CSc1nc2ccccc2s1)c1c(N)n(CCCC)c(=O)[nH]c1=O	0	0	0	0	0	99
C[C@H](CO)N1C[C@H](C)[C@@H](CN(C)S(=O)(=O)c2ccccc2)Oc2ccc(NC(=O)Cc3cn(C)c4ccccc34)cc2C1=O	0	-	0	0	0	-
Cc1ccc(/C=C2/C(=O)ON=C2c2ccccc2)o1	0	0	0	-	60	0
COc1ccc(CSc2nc(C)[nH]c2[N+](=O)[O-])cc1[N+](=O)[O-]	0	0	0	0	0	100
OC(COc1cccc2ccccc12)CN1CCOCC1 (stereo not given)	0	0	0	0	0	-
CCO/C=C1/C(=O)N(c2ccccc2OC)C(=O)c2ccccc21	0	0	0	0	38	0
C/C(=N\N(Cc1ccccc1)c1ccccc1)c1cccnc1	0	0	0	-	0	98.5
O=C(Nc1cccc(F)c1)N1CCCCN2[C@H](CO)[C@@H](c3ccc(C#Cc4ccccc4)cc3)[C@H]2C1	-	-	0	0	0	-
COc1ccc(N2CCN(C(=O)C3CCN(S(=O)(=O)c4ccccc4)CC3)CC2)cc1	0	0	0	-	0	0
CC(=O)Nc1ccc(NC(=O)CSc2nnc(-c3ccco3)o2)cc1	0	0	0	0	0	0
O=C(C[C@H]1C[C@H]2c3cc(NC(=O)c4ccc5c(c4)OCO5)ccc3O[C@H]2[C@@H](CO)O1)NCc1ccccn1	0	-	0	0	0	-
NS(=O)(=O)c1ccc(Nc2nc(-c3ccc(O)cc3O)cs2)cc1	-	-	-	-	-	99
Cc1ccc(S(=O)(=O)Nc2ccc3c(c2)C(=O)N([C@@H](C)CO)C[C@@H](C)[C@H](CN(C)C(=O)CCCN(C)C)OCCCC[C@H](C)O3)cc1	0	-	0	0	0	-
Cc1nn(C)c(C)c1CN(C)S(=O)(=O)c1ccc2ccccc2c1	72	-	-	0	-	0
CC(C)NC(=O)Nc1ccc2c(c1)C(=O)N([C@@H](C)CO)C[C@@H](C)[C@H](CN(C)Cc1ccncc1)O2	-	-	0	0	0	-
COc1ccc(-c2nc(CS(=O)(=O)CC(=O)NCCc3cc(OC)ccc3OC)c(C)o2)cc1	0	0	-	0	-	98.6
O=C(O)CCn1c2c(c3ccccc31)CCCC2	0	0	-	0	0	99.1
COCC1=C2[C@@H](CCc3ccccc3)OB(O)C[C@@H]2n2c(=O)n(-c3ccccc3)c(=O)n2C1	0	-	0	-	0	-
SMILES	Env fusion inh	NSD2 inh	F508del corr	PglD DTNB	Casp6 inh	ALR inh
CCOC(=O)/C(=C/C=C1\Sc2cc(C)c(C)cc2N1CC)C(C)=O	0	0	39.0	-	0	-
CCOc1ccccc1CNc1ncnc2ccc(-c3c(C)noc3C)cc12	70	-	0	0	0	0
O=C(CSc1nnc(CNC(=O)c2cccs2)o1)Nc1ccccc1	0	0	0	-	0	0
COc1cc(/C=C(\C#N)C(=O)Nc2ccc(C(=O)O)cc2)ccc1OC(=O)c1cccc(F)c1	0	0	0	0	0	0
Cc1ccc(C(C(=O)NC2CCCCC2)N(C(=O)CCCC(=O)Nc2ccccn2)c2ccc3c(c2)OCCO3)cc1 (stereo not given)	0	0	-	-	-	0
O=C(c1ccccc1)N1CCN(c2ccc(NCc3ccc4c(c3)OCO4)cc2)CC1	-	-	0	0	0	88.8
COC(=O)[C@]12C[C@H](CC(=O)N3CCN(C(=O)c4ccco4)CC3)C(=O)N(CCC3=CCCCC3)C1=C[C@H](C(C)(C)C)O[C@@H]2C	74	-	0	-	0	-
CN1CC(c2ccccc2)C2(SC(=S)N(Cc3ccco3)C2=O)C12C(=O)Nc1ccccc12 (stereo not given)	77	0	-	0	-	0
